Laboratory results taken from PubChem BioAssay (EPA / NIEHS).
Records with an inconclusive call do not appear. Activity calls are given as the source filed them. How the source made its calls, unless noted: active means hit-call score of the fitted dose curve at least 0.9, where 1 is the maximum; inactive means score below 0.9.

Experiments:
[1] = ATG_M_06_TRANS: Attagene TRANS-FACTORIAL HepG2 Assay for M06 Transcription Factor (Internal Marker) (AID 2282983; active means hit-call score of the fitted dose curve at least 0.9, where 1 is the maximum;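 on AC50: potency for rise in reporter mRNA above DMSO baseline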;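 on outcome: reporter transcript level by RT-PCR then capillary electrophoresis fluorescence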); conditions: HepG2 Attagene TRANS M06 internal marker reporter
Procedure, shortened: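 Background-control reporter readout: after 24 h chemical exposure of transiently transfected HepG2 (GAL4-UAS reporter units), mRNA quantified by RT-PCR with fluorescent labeling and capillary electrophoresis. Gain-of-signal fitting against DMSO baseline.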

[2] = ATG_M_32_TRANS: Attagene TRANS-FACTORIAL HepG2 Assay for M32 Transcription Factor (Internal Marker) (AID 2282984; active means hit-call score of the fitted dose curve at least 0.9, where 1 is the maximum;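 further: transcript level of a background control reporter unit measured by RT-PCR and capillary electrophoresis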); conditions: HepG2 Attagene TRANS M32 internal marker reporter
Procedure, shortened: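 Cell-based TRANS-format assay in HepG2: exogenous chimeric GAL4 reporter units transiently expressed, compounds applied 24 h. Reporter mRNA detected by RT-PCR plus capillary electrophoresis; this readout is an internal background marker.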

[3] = target: Transcriptional activator Myb (Homo sapiens) (UniProt P10242); assay: ATG_Myb_CIS: Attagene CIS-FACTORIAL HepG2 Assay for human Myeloblastosis (Myb) Proto-Oncogene Transcription Factor (AID 2282986); conditions: HepG2 Attagene CIS-FACTORIAL Myb reporter transcription; actives raise or lower the signal
Sequence of Transcriptional activator Myb (Homo sapiens) (P10242 whole entry, looked up): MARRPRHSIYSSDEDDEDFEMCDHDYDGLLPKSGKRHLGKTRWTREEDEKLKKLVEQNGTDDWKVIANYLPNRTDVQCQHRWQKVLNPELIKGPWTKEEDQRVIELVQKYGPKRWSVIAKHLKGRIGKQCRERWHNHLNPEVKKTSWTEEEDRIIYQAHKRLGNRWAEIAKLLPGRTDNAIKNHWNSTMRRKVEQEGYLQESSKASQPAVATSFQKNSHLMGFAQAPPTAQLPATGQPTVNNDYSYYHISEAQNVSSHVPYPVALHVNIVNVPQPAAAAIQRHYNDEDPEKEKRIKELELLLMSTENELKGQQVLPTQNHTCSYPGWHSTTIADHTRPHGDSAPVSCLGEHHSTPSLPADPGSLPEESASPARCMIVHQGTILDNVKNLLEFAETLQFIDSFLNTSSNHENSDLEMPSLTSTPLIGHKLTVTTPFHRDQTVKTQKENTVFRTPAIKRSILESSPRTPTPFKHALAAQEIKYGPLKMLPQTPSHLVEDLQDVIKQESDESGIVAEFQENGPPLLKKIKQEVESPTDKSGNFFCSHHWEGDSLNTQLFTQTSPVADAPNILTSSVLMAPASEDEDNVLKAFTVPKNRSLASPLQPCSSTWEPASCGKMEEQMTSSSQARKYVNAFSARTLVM
Procedure, shortened: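 Endogenous transcription factor activity at a Myb-responsive cis element is reported in human liver HepG2 cells after 24 h chemical treatment. Reporter mRNA is detected by RT-PCR and capillary electrophoresis fluorescence, with DMSO as baseline.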

[4] = target: Nuclear respiratory factor 1 (Homo sapiens) (UniProt Q16656); assay: ATG_NRF1_CIS: Attagene CIS-FACTORIAL HepG2 Assay for human Nuclear Respiratory Factor 1 (NRF1) Orphan Gene (AID 2282987); conditions: HepG2 NRF1 cis-element reporter, Attagene multiplex; actives raise or lower the signal
Sequence of Nuclear respiratory factor 1 (Homo sapiens) (Q16656 whole entry, looked up): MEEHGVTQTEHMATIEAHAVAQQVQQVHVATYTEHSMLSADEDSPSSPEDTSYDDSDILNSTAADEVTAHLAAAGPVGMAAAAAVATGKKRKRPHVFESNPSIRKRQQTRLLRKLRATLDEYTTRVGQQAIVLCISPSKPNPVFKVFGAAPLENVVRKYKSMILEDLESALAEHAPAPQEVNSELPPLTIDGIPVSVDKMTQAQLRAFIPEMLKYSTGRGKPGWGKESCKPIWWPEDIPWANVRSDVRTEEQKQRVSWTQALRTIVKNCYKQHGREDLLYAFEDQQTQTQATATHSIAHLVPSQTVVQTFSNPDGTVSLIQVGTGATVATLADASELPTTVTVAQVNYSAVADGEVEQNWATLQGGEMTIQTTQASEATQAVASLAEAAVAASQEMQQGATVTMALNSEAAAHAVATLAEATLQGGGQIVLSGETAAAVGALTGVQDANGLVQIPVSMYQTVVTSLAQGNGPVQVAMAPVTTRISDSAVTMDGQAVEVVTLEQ
Procedure, shortened: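 Human hepatoma HepG2 cells carrying transfected promoter-regulated reporter units were incubated with test chemicals for 24 h. Reporter transcripts were measured by RT-PCR plus capillary electrophoresis, and endpoints derived by bidirectional fitting with DMSO as baseline.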

[5] = ATG_NFI_CIS: Attagene CIS-FACTORIAL HepG2 Assay for human Nuclear Factor I (NFI) (AID 2282989); conditions: HepG2 cis-regulatory reporter, NFI response element transcription; actives raise or lower the signal
Procedure, shortened: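 Transfected HepG2 liver cells, exposed 24 h, supplied total RNA for oligo(dT) reverse transcription and reporter-specific PCR. Labelled, HpaI-cut fragments were sized by capillary electrophoresis; DMSO set the baseline for bidirectional fitting.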

[6] = target: Myc proto-oncogene protein (Homo sapiens) (UniProt P01106); assay: ATG_Myc_CIS: Attagene CIS-FACTORIAL HepG2 Assay for human Myelocytomatosis (Myc) Proto-Oncogene Transcription Factor (AID 2282990); conditions: HepG2, Attagene cis-reporter transcription factor activity; actives raise or lower the signal
Sequence of Myc proto-oncogene protein (Homo sapiens) (P01106 whole entry, looked up): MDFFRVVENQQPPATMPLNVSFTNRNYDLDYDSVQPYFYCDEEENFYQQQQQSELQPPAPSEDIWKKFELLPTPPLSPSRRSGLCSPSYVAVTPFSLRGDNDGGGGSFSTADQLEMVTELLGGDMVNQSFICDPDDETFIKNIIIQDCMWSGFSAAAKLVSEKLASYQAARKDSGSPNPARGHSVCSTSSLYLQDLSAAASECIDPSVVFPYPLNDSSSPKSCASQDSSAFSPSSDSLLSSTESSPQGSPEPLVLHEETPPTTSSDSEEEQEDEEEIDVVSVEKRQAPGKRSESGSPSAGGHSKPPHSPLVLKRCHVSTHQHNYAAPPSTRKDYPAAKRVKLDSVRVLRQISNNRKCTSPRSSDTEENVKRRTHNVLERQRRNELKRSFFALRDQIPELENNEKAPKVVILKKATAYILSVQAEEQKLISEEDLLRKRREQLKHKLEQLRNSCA
Procedure, shortened: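 HepG2, transient MRTU transfection (cis promoters, endogenous TFs); 24 h dosing; TriZol RNA → oligo(dT) RT → PCR → 6-FAM primer extension → HpaI cut → CE. Bidirectional fit vs DMSO.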

[7] = target: Hepatocyte nuclear factor 4-alpha (Homo sapiens) (UniProt P41235); assay: ATG_HNF4a_TRANS: Attagene TRANS-FACTORIAL HepG2 Assay for human Hepatocyte Nuclear Factor 4 alpha (HNF4a) (AID 2282982; active means hit-call score of the fitted dose curve at least 0.9, where 1 is the maximum); conditions: HepG2 HNF4a transactivation reporter, mRNA readout
Sequence of Hepatocyte nuclear factor 4-alpha (Homo sapiens) (P41235 whole entry, looked up): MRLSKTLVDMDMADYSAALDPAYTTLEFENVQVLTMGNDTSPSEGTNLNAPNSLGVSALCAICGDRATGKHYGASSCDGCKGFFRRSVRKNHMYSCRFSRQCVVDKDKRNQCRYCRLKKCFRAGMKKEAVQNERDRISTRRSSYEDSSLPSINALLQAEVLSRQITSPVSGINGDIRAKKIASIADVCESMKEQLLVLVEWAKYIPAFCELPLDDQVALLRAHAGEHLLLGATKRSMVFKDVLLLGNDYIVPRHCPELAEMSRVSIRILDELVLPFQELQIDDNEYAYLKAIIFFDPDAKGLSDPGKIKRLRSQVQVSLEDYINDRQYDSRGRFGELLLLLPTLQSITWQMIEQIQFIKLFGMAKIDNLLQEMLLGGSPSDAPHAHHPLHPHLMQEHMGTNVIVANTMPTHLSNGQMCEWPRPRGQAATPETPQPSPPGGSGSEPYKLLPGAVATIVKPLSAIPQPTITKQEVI
Procedure, shortened: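 Multiplexed reporter assay: transfected HepG2, 24 h exposure, total RNA → oligo(dT) RT → PCR → 6-FAM extension → HpaI digest → CE fluorescence. DMSO = negative control.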

[8] = target: Nuclear receptor subfamily 4 group A member 2 (Homo sapiens) (UniProt P43354); assay: ATG_NURR1_TRANS: Attagene TRANS-FACTORIAL HepG2 Assay for human Nuclear Receptor Related Protein 1 (NURR1) (AID 2282985; active means hit-call score of the fitted dose curve at least 0.9, where 1 is the maximum); conditions: HepG2 Attagene TRANS reporter, mRNA readout
Sequence of Nuclear receptor subfamily 4 group A member 2 (Homo sapiens) (P43354 whole entry, looked up, the tested form may be a part): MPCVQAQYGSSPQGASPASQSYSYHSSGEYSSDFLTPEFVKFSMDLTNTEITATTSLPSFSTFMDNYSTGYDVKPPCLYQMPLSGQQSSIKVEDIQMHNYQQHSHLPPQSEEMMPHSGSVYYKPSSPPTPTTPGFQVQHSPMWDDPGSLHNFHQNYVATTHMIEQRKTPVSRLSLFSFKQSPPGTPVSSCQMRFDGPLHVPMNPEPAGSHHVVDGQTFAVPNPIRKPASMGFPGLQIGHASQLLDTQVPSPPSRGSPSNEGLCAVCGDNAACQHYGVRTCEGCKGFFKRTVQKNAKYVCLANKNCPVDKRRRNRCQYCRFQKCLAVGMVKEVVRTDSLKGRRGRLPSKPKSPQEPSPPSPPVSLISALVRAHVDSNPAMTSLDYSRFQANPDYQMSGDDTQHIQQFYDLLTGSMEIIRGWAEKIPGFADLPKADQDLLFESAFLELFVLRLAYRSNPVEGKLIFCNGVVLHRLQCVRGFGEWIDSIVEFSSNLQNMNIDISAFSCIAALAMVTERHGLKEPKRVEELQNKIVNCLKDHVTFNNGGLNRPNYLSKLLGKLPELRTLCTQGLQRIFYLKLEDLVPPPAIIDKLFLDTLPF
Procedure, shortened: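 Measures transcriptional activation by an exogenous NR-Gal4 chimera in transfected HepG2 liver cells. After 24 h, reporter RNA is reverse-transcribed, amplified and resolved by capillary electrophoresis; DMSO defines baseline.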

For `CCOC(=O)c1ccc(C2CCC(NC[C@H](O)COc3ccc(O)c(NS(C)(=O)=O)c3)CC2)cc1` (some centres not stated), the AC50 [1] was 62.3 µM (active), the outcome [2] was “inactive” and the AC50 [3] was 55.5 µM (active). For the same molecule, the outcome [4] was “inactive”, the outcome [5] was “inactive” and the AC50 [6] was 53.8 µM (active).

For `CC1(C)C(=O)N(Br)C(=O)N1Br`, the outcome [7] was “inactive”, the outcome [1] was “inactive” and the outcome [8] was “inactive”. The outcome [4] was “inactive”, the outcome [5] was “inactive” and the outcome [6] was “inactive”.

In the case of `NC(=O)NO`, the outcome [1] is reported as “inactive”, the outcome [3] is reported as “inactive” and the outcome [4] is reported as “inactive”. The outcome [5] was “inactive” and the outcome [6] was “inactive”.

For `Cc1ccc(O)cc1`, the outcome [1] was “inactive”, the outcome [4] was “inactive” and the outcome [5] was “inactive”. The outcome [6] was “inactive”.

For `CCOC(=O)COc1ccc2c(c1)CC(NCC(O)c1cccc(Cl)c1)CC2` (configuration not stated), the outcome [2] was “inactive”, the outcome [8] was “inactive” and the outcome [4] was “inactive”. The outcome [5] was “inactive” and the outcome [6] was “inactive”.

With `On1ccccc1=S` the outcome [7] was “inactive”, the outcome [1] was “inactive” and the outcome [2] was “inactive”. For the same molecule, the outcome [4] was “inactive”, the outcome [5] was “inactive” and the outcome [6] was “inactive”.

For `Clc1nc(Cl)c(Cl)c(Cl)c1Cl`, the outcome [1] was “inactive”, the outcome [2] was “inactive” and the outcome [8] was “inactive”. The outcome [3] was “inactive”, the outcome [4] was “inactive” and the outcome [5] was “inactive”. The outcome [6] was “inactive”.

For `Cc1ccc(C)c(O)c1`, the outcome [1] was “inactive”, the outcome [2] was “inactive” and the outcome [4] was “inactive”. For the same molecule, the outcome [5] was “inactive” and the outcome [6] was “inactive”.

In the case of `CCNc1ccccc1`, the outcome [1] is reported as “inactive”, the outcome [8] is reported as “inactive” and the outcome [3] is reported as “inactive”. The outcome [4] was “inactive”, the outcome [5] was “inactive” and the outcome [6] was “inactive”.

For `O=C(O)c1cccc(Oc2ccccc2)c1`, the outcome [1] was “inactive”, the outcome [4] was “inactive” and the outcome [5] was “inactive”. The outcome [6] was “inactive”.

In the case of `C[C@](N)(Cc1ccc(O)c(O)c1)C(=O)O`, the outcome [7] is reported as “inactive”, the outcome [1] is reported as “inactive” and the outcome [8] is reported as “inactive”. For the same molecule, the outcome [4] was “inactive”, the outcome [5] was “inactive” and the outcome [6] was “inactive”.

With `CC(C)=CCC/C(C)=C/CO` the outcome [1] was “inactive”, the outcome [3] was “inactive” and the outcome [4] was “inactive”. For the same molecule, the outcome [5] was “inactive” and the outcome [6] was “inactive”.

With `Fc1ccccc1[C@@H](F)COC1CCC(Nc2ncnc3[nH]ncc23)CC1` (some centres not stated) the outcome [7] was “inactive”, the outcome [2] was “inactive” and the outcome [8] was “inactive”. For the same molecule, the outcome [3] was “inactive”, the AC50 [4] was 9.56 µM (active) and the outcome [5] was “inactive”. For the same molecule, the AC50 [6] was 25.4 µM (active).
